CYP2C19 act: increases human CYP2C19 enzyme activity. recombinant CYP2C19, luciferin-H EGE luminescence; hits give high values; 0 = fully inhibited enzyme, 1 = untreated enzyme. activation factor at 5 µM. 96,000 tested, under 10 active. AID 1025;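 active means activation factor of at least 2 at 5 µM in the primary screen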;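 further: 0 = wells with 2.5 mM tranylcypromine and 1 = vehicle-only wells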
sEH act: soluble epoxide hydrolase (human) activation; P34913; purified human sEH enzymatic activity, activator screen; activation, % at 2 µM; 91,000 compounds, 0.04% hits; AID 717; in the data active means activation above about 37%
CYP2C19 inhib: inhibitors of human CYP2C19 | inhibition, % at 5 µM | 96,000 compounds, 21% hits | P33261 | CYP2C19 Supersomes, luciferin-H EGE luminescence, 30 min;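 active means CYP2C19 inhibition above a set limit at 5 µM in the primary screen, cut at about 50% in these data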;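 further: plate controls were negative control wells for no effect and 2.5 mM tranylcypromine positive control for full effect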
sEH inh: soluble epoxide hydrolase (human) inhibition | AID 707 | 91,000 compounds, 0.34% hits | inhibition, % at 2 µM | recombinant human sEH enzymatic activity assay; in the data active means inhibition above about 80%
CYP2C9 inhib: human CYP2C9 inhibition | P11712 | CYP2C9 Supersomes, luciferin-H conversion, luminescence | inhibition, % at 5 µM | 96,000 compounds, 20% hits | AID 777;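 active means blocking of liver enzyme CYP2C9 beyond about 50% at 5 µM, limit read from the data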
Target sequence (P11712 whole entry, looked up): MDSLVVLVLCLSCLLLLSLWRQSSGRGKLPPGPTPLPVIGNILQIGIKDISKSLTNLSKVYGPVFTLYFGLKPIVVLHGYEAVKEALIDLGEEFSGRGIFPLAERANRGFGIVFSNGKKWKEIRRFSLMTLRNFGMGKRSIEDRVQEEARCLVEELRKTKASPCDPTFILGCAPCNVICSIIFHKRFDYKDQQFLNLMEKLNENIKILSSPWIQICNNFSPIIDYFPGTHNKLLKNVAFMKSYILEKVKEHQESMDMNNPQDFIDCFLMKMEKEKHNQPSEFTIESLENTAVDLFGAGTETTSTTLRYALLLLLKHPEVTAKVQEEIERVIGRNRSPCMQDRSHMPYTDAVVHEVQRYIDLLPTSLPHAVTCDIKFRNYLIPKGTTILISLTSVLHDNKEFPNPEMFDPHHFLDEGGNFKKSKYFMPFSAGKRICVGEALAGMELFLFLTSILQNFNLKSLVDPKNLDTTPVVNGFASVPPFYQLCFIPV
CYP2C9 act: CYP2C9 (human) activation; P11712; recombinant CYP2C9, luciferin-H conversion, luminescence; hits give high values; factor 1 = untreated enzyme, 0 = blocked; activation factor at 5 µM; 96,000 compounds, 1.4% hits; AID 1024;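 active means activation factor of 2 or more for CYP2C9 at a 5 µM dose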;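 further: 0 = sulfaphenazole-blocked wells and 1 = vehicle-only wells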
* marks the source's active call; other numbers are inactive results. Compounds with a hit are over-represented: about 27% of the library has one in this group of screens.

`COc1ccc(C(=O)n2nc(C)cc2Nc2ccccc2)cc1` gave CYP2C19 act 1, sEH act 2.3, CYP2C19 inhib 1.9, sEH inh -6.8, CYP2C9 inhib 75.1* and CYP2C9 act 0.2.
For O=C(O)Cn1c(P(=O)(O)c2ccccc2)nc2ccccc21 the results were CYP2C19 act 1.1, sEH act -1.4, CYP2C19 inhib -10.1, sEH inh 1.0, CYP2C9 inhib -11.9 and CYP2C9 act 1.1.
`CCOC(=O)Cc1cnc(NC(=O)c2ccccc2)s1` gave CYP2C19 act 0.1, sEH act -26.1, CYP2C19 inhib 94.4*, sEH inh 27.1, CYP2C9 inhib 84.0* and CYP2C9 act 0.2.
`O=C(CCc1nc(-c2ccccc2)c(-c2ccccc2)o1)OCc1ccc(Br)cc1` gave CYP2C19 act 0.4, sEH act 10.9, CYP2C19 inhib 58.2*, sEH inh -11.5, CYP2C9 inhib 80.8* and CYP2C9 act 0.2.
Screening Cc1cc(C(=O)NCCC2=CCCCC2)c(C)o1 returned CYP2C19 act 0.4, sEH act -1.9, CYP2C19 inhib 61.1*, sEH inh 4.3, CYP2C9 inhib 27.0 and CYP2C9 act 0.7.
For O=C(c1ccc(Cl)c(S(=O)(=O)Nc2ccc(F)cc2)c1)N1CCN(c2ccccn2)CC1 the results were CYP2C19 act 0.3, CYP2C19 inhib 66.7*, CYP2C9 inhib 69.8* and CYP2C9 act 0.3.
O=C(O)c1cccc(CSc2nc(-c3ccc(Cl)cc3)cc(C(F)(F)F)n2)c1 was read as CYP2C19 act 1.2, sEH act 7.2, CYP2C19 inhib -15.5, sEH inh -4.3, CYP2C9 inhib -7.9 and CYP2C9 act 1.1.
Cc1ccc(S(=O)(=O)N2CCN(S(=O)(=O)c3ccc(C)cc3)C2)cc1 was read as CYP2C19 act 0.7, sEH act -0.3, CYP2C19 inhib 29.7, sEH inh -1.1, CYP2C9 inhib 67.9* and CYP2C9 act 0.3.
`CCCCNC(=O)c1onc(CSc2cccc(OCC)c2)c1C(=O)O` gave CYP2C19 act 0.7, sEH act 10.0, CYP2C19 inhib 28.5, sEH inh -8.7, CYP2C9 inhib 91.9* and CYP2C9 act 0.1.
`C/C(N)=C(\C#N)C(=O)NCc1ccccn1` gave CYP2C19 act 1, sEH act -13.3, CYP2C19 inhib 3.3, sEH inh 13.6, CYP2C9 inhib 14.5 and CYP2C9 act 0.9.
CC1Cc2ccccc2N1C(=O)C1CCN(S(=O)(=O)Cc2ccccc2)CC1 (stereo unspecified) was read as CYP2C19 act 0.8, sEH act -3.5, CYP2C19 inhib 21.3, sEH inh 5.1, CYP2C9 inhib 8.5 and CYP2C9 act 0.9.
`OCCNCCOc1ccccc1-c1ccccc1` gave CYP2C19 act 1.1, sEH act 5.5, CYP2C19 inhib -6.1, sEH inh -3.4, CYP2C9 inhib 38.0 and CYP2C9 act 0.6.
For CC1(C)CC(=O)C(C=NCCCN2CCCC2=O)=C(O)C1 the results were CYP2C19 act 1, sEH act -4.6, CYP2C19 inhib 2.5, sEH inh 6.0, CYP2C9 inhib 4.0 and CYP2C9 act 1.
For COc1cc(C)c(Cl)c(C)c1S(=O)(=O)NCc1cccnc1 the results were CYP2C19 act 0.5, sEH act 7.6, CYP2C19 inhib 49.6, sEH inh -5.5, CYP2C9 inhib 16.0 and CYP2C9 act 0.8.
Screening CCOc1ccc2[nH]c(=O)c(CN(Cc3ccc(C)cc3)C(=O)N3CCCC3)cc2c1 returned CYP2C19 act 0.9, sEH act 1.0, CYP2C19 inhib 10.2, sEH inh -1.0, CYP2C9 inhib -1.8 and CYP2C9 act 1.
`Cc1noc(C)c1COc1ccc(C(=O)OCC(=O)N2CC3(C)CC2CC(C)(C)C3)cc1` (stereo unspecified) gave CYP2C19 act 0.4, sEH act 3.6, CYP2C19 inhib 63.5*, sEH inh -0.2, CYP2C9 inhib 52.9* and CYP2C9 act 0.5.
Screening O=C(CSC1CCCCC1)Nc1nccs1 returned CYP2C19 act 0.2, sEH act -9.8, CYP2C19 inhib 83.5*, sEH inh 10.9, CYP2C9 inhib 42.3 and CYP2C9 act 0.6.
CCOc1ccccc1N1CCN(S(=O)(=O)c2cccc3nsnc23)CC1 was read as CYP2C19 act 0.1, sEH act -1.4, CYP2C19 inhib 94.0*, sEH inh 3.8, CYP2C9 inhib 69.5* and CYP2C9 act 0.3.
For CCOc1ccccc1N1CCN(S(=O)(=O)c2cccs2)CC1 the results were CYP2C19 act 0.1, sEH act -21.9, CYP2C19 inhib 93.1*, sEH inh 24.4, CYP2C9 inhib 90.7* and CYP2C9 act 0.1.
